Data reported in the supplement of paper PMC3545927.
Some of the results follow. No count for the full screen is at hand.

Biological target: furin, P09958
Assay: furin cleavage Z-score vs untreated control; higher = more cleavage, active = 3.5 or more, inactive = 1 or less, 8 variable residues between constant flanks
Summary of the method: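 Cleavage by purified furin was measured on 8-mer peptides fused to a cDNA oligonucleotide and held on magnetic beads by their N-terminus. Reactions (0.01 ml, 1:10 enzyme:substrate) ran 7.5, 15 or 30 min in 50 mM HEPES pH 7.5 with CaCl2 and NaCl. Released DNA was adapter-tagged by PCR and sequenced, with read counts giving abundance. Log counts versus furin-free reactions were lowess-adjusted and scaled by median absolute deviation to give the cleavage Z-score.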

Sequence of furin, P09958 (P09958 whole entry): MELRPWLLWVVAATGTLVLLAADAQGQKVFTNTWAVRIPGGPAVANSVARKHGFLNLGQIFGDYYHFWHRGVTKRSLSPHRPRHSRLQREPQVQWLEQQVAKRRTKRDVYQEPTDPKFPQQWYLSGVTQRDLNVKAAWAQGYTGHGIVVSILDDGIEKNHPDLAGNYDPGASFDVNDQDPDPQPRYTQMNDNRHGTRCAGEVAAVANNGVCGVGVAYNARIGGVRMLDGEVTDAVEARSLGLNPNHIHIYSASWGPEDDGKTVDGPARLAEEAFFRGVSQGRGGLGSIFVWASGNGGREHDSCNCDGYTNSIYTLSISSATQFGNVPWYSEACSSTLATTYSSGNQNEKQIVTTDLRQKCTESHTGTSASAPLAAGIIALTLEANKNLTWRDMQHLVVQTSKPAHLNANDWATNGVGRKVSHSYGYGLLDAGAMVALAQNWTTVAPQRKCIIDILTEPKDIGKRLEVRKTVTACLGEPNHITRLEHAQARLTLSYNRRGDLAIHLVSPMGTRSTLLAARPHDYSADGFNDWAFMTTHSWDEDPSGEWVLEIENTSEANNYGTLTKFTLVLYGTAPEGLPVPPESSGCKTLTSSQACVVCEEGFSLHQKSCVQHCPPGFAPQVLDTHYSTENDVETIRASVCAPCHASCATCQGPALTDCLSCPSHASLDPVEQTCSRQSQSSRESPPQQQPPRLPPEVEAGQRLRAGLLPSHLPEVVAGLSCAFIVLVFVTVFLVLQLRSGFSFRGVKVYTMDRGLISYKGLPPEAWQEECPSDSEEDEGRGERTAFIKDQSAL

Sequence | furin cleavage Z-score (7.5 min) | furin cleavage Z-score (15 min) | furin cleavage Z-score (30 min)
CAITPRCLVDAGNASASA [HC462] | -0.371 (inactive) | -0.729 (inactive) | -2.3 (inactive)
CARTRRLLDKAGNASASA [FS-2834] | -0.433 (inactive) | -1.53 (inactive) | -0.417 (inactive)
CARTRRLLWAAGNASASA [FS-2097] | -0.0202 (inactive) | 0.591 (inactive) | -0.328 (inactive)
CARTRRALSDAGNASASA [FS-3173] | 7.04 (active) | 8.87 (active) | 6.82 (active)
CARTPRGLDDAGNASASA [FS-3110] | 5.13 (active) | 6.18 (active) | 6 (active)
CARTRRHLHDAGNASASA [FS-2615] | 7.74 (active) | 9.2 (active) | 8.75 (active)
CARTPRPGEQAGNASASA [FS-2832] | -0.162 (inactive) | -0.138 (inactive) | -0.877 (inactive)
CAESTLSTALAGNASASA [HC1329] | -0.324 (inactive) | 0.0602 (inactive) | 1.27
CAEVPCHRPDAGNASASA [HC2411] | -1.49 (inactive) | -0.692 (inactive) | 0.135 (inactive)
CAASSSKKRSAGNASASA [FS-1310] | 1.7 | 1.89 | 0.28 (inactive)
CAILSRKKRSAGNASASA [FS-598] | 13.1 (active) | 11 (active) | 8.58 (active)
CAHNGRKKRSAGNASASA [FS-794] | 12.6 (active) | 13.4 (active) | 9.77 (active)
CAHNGLRDLAAGNASASA [HC641] | -0.235 (inactive) | 0.0336 (inactive) | 0.434 (inactive)
CADTGYPKRSAGNASASA [FS-1587] | 0.338 (inactive) | -0.532 (inactive) | 2.06
CAEVPCHFPSAGNASASA [HC2367] | 0.277 (inactive) | -0.0294 (inactive) | 0.605 (inactive)
CAEVVTSTWDAGNASASA [HC2251] | -0.232 (inactive) | -0.217 (inactive) | -0.0353 (inactive)
CATPTVATRDAGNASASA [HC282] | -1.53 (inactive) | 0.0271 (inactive) | -0.971 (inactive)
CAEVVTSRWVAGNASASA [HC2213] | 0.434 (inactive) | -0.178 (inactive) | 1.55
CAEAWRSRRDAGNASASA [FS-761] | 5 (active) | 6.16 (active) | 5.62 (active)
CAVLTRSRRDAGNASASA [FS-573] | 15.8 (active) | 16 (active) | 10.2 (active)
CATPKRSRRDAGNASASA [FS-202] | 10.5 (active) | 10.4 (active) | 6.86 (active)
CAQPSSSRRDAGNASASA [FS-1251] | -0.0806 (inactive) | -1.03 (inactive) | -1.19 (inactive)
CALHSRNKRLAGNASASA [FS-607] | 7.17 (active) | 9.47 (active) | 6.69 (active)
CAKPARRKRLAGNASASA [FS-44] | 8.86 (active) | 9.53 (active) | 10.1 (active)
CAGPIRRKRLAGNASASA [FS-1526] | 11.1 (active) | 11.4 (active) | 9.25 (active)
CAWHSRRKRLAGNASASA [FS-210] | 9.83 (active) | 11.7 (active) | 10.6 (active)
CAKPARVSKDAGNASASA [FS-259] | -0.289 (inactive) | -0.617 (inactive) | -0.0479 (inactive)
CALHSRPQRLAGNASASA [FS-939] | 0.578 (inactive) | 1.4 | 1.43
CAGPQRQKKLAGNASASA [FS-1202] | -0.669 (inactive) | -1.47 (inactive) | -0.377 (inactive)
